Laboratory results from PubChem BioAssay.
Active and inactive are the calls of the source.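 The calls were made as follows, unless noted: active = compounds that lower viability of the colon cancer cells in the luminescence readout, with no numeric limit stated; inactive = the rest.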

Assays:
[1] = Wnt pathway potentiators raising nuclear beta-catenin – imaging, WNT3A-conditioned medium, mouse C2C12, NPC library, primary screen (AID 1117326; in the data active = nuclear beta-catenin stimulation mostly above about 4.2%, no sharp cut-off; inactive = mostly below about 10%; also: reference of the scale not given here); details: stronger effect = higher value
[2] = stimulators of insulin release from INS-1E, primary screen, cell-based, 5 mM glucose, NPC library (AID 1117329;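 active = compound raises insulin release from rat beta cells at 5 mM glucose, no numeric limit stated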; also: reference of the scale not given here); details: rat INS-1E insulin secretion, at 10 µM, stronger effect = higher value
[3] = growth inhibition of GSK3B-pretreated HCT116 cells – cell-based, CellTiter-Glo, 0.2 to 20 µM (AID 1117336;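 active = compounds lowering colon cancer cell viability after pretreatment blocking the GSK3B kinase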); details: HCT116 viability after GSK3B inhibitor, at 20 µM, stronger effect = higher value
[4] = inhibition of endothelial tube formation, primary screen, imaging, VEGF stimulated, CD31 staining, tube area, NPC library (AID 1117340;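 active = compound that reduces growth-factor-driven endothelial tube area in a mixed cell culture, no cutoff stated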); details: VEGF-stimulated ADSC/ECFC co-culture, at 10 µM, stronger effect = higher value
[5] = GLP1 release stimulators, primary, NCI-H716, NPC library (AID 1117341;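 active = compound raises GLP1 secretion from the human gut endocrine cells, with no numeric limit stated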; also: reference of the scale not given here); details: NCI-H716 cells, at 10 µM, stronger effect = higher value
[6] = HCT116 colon cancer cell growth inhibition, primary screen, CellTiter-Glo luminescence, NPC library (AID 1117342;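 active = compounds that lower survival of HCT116 colon cancer cells in the luminescence readout, no numeric limit stated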); details: at 20 µM (top of the series)
[7] = reduced SW480 viability measured with CellTiter-Glo, NPC library, primary (AID 1117343); details: CellTiter-Glo luminescence; at 20 µM (top of the series)
[8] = NPC library primary testing for decreased DLD-1 cell viability via CellTiter-Glo (AID 1117346;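 active = compounds that lower survival of DLD-1 colon cancer cells in the luminescence readout, no cutoff given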); details: DLD-1 viability, CellTiter-Glo luminescence; at 20 µM (top of the series)

Structure (SMILES)	nuclear beta-catenin stimulation ([1]; at 10 µM)	nuclear beta-catenin stimulation ([1]; stimulation, at 2 µM) [%]	insulin secretion stimulation [2]	viability decrease [3]	tube area decrease [4]	GLP1 secretion stimulation [5]	inhibition of viability [6]	viability decrease (inhibition) [7]	viability decrease (inhibition) [8]
O=C(/C=C/c1ccc(O)c(O)c1)O[C@@H]1C[C@@](OC(=O)/C=C/c2ccc(O)c(O)c2)(C(=O)O)C[C@@H](O)[C@@H]1O	0.7% (inactive)	0.9	-0.6% (inactive)	-72.8% (inactive)	8.1% (inactive)	3.7% (inactive)	6.6% (inactive)	6.5% (inactive)	-13.6% (inactive)
COc1ccccc1OCC1CNC(=O)O1 (centres undefined)	-2% (inactive)	0.2	0.9% (inactive)	-16.8% (inactive)	-6.7% (inactive)	-1.6% (inactive)	4.4% (inactive)	15.3% (inactive)	-2.8% (inactive)
Cc1cccc(N(C)C(=S)Oc2ccc3c(c2)C2CCC3C2)c1 (centres undefined)	0.3% (inactive)	0.6	1% (inactive)	-64.8% (inactive)	15.8% (inactive)	-4.7% (inactive)	50.2% (active)	80% (active)	56.8% (active)
Cc1nc([N+](=O)[O-])cn1-c1ccc([N+](=O)[O-])cc1	-0.1% (inactive)	-2.2	2% (inactive)	-6.7% (inactive)	3.8% (inactive)	3.6% (inactive)	18.2% (inactive)	10.4% (inactive)	-13.5% (inactive)
CN(C)CCCOC1(Cc2ccccc2)CCCCCC1	6% (inactive)	5.8	4.2% (inactive)	-55.2% (inactive)	17.7% (inactive)	6.8% (inactive)	7.6% (inactive)	33.2% (inactive)	-33.1% (inactive)
CN1CCN(N)CC1	1.1% (inactive)	0.7	1.5% (inactive)	-1.2% (inactive)	-7.3% (inactive)	0.5% (inactive)	0.1% (inactive)	-13.8% (inactive)	10.2% (inactive)
O=C(O)Cn1cnnn1	0.5% (inactive)	-0.1	-0.9% (inactive)	-1.1% (inactive)	-3.2% (inactive)	3.3% (inactive)	4.9% (inactive)	-14.8% (inactive)	6% (inactive)
CC(C)c1cc2c(cc1S(=O)(=O)O)[C@@]1(C)CCC[C@@](C)(C(=O)O)[C@@H]1CC2	-1% (inactive)	-3.3	1.4% (inactive)	3.3% (inactive)	-20.8% (inactive)	-1.8% (inactive)	5.2% (inactive)	-5.2% (inactive)	11.9% (inactive)
O=C1OC2(c3ccccc31)c1cc(Br)c(O)c(Br)c1Oc1c2cc(Br)c(O)c1Br	-0.8% (inactive)	-2.9	0.5% (inactive)	32.8% (inactive)	-24.2% (inactive)	17.7% (inactive)	7.8% (inactive)	24.1% (inactive)	-5.4% (inactive)
CC(C)C[C@H](NC(=O)CNC(=O)[C@H](Cc1ccc(O)cc1)NC(=O)[C@H](CO)NC(=O)[C@H](Cc1c[nH]c2ccccc12)NC(=O)[C@H](Cc1cnc[nH]1)NC(=O)[C@@H]1CCC(=O)N1)C(=O)N[C@@H](CCCN=C(N)N)C(=O)N1CCC[C@H]1C(=O)NCC(N)=O (stereo in doubt)	-1% (inactive)	-0.5	-0.4% (inactive)	0.3% (inactive)	19.8% (inactive)	6% (inactive)	6.7% (active)	11.3% (inactive)	-1.2% (inactive)
Cc1c(C(C)C)c(=O)n(-c2ccccc2)n1C	-0.3% (inactive)	-0.2	-0.6% (inactive)	-2.5% (inactive)	-2.7% (inactive)	0.4% (inactive)	-15.5% (inactive)	36.6% (inactive)	8.15% (inactive)
COC(=O)Nc1nc2ccc(C(=O)C3CC3)cc2[nH]1	41.8% (active)	54.5	1.9% (inactive)	93.1% (active)	103% (active)	-0.3% (inactive)	87.9% (active)	32.9% (inactive)	51.6% (active)
COC(=O)/C=C\C(=O)OC	3.8% (inactive)	9	2.95% (inactive)	8.3% (inactive)	10.6% (inactive)	-1.8% (inactive)	-5.7% (inactive)	5.9% (inactive)	-5.6% (inactive)
Cc1ncc(C[n+]2csc(CCOP(=O)(O)O)c2C)c(N)n1	0.8% (inactive)	-0.6	-0.4% (inactive)	-15.6% (inactive)	-8.2% (inactive)	1% (inactive)	-0.4% (inactive)	-13.2% (inactive)	17.1% (inactive)
O=C(OC1C[C@@H]2CC3C[C@@H](C1)N2CC3=O)c1c[nH]c2ccccc12 (some centres undefined)	-1.1% (inactive)	-0.5	10.8% (inactive)	4.3% (inactive)	-15.2% (inactive)	0.9% (inactive)	42% (inactive)	12.6% (inactive)	17.7% (inactive)
CC(=O)O[C@H]1CC[C@@]2(C)C(=CC[C@@H]3[C@@H]2CC[C@]2(C)C(C(C)=O)=CC[C@@H]32)C1	3.7% (inactive)	0.6	0.2% (inactive)	48% (inactive)	9.9% (inactive)	-2% (inactive)	25.8% (inactive)	60.1% (active)	14.9% (inactive)
